# Laboratory results as given in PubChem BioAssay AID488969 (Vanderbilt High Throughput Screening Facility, 2010).
# Whole data set: some 110,000 compounds, median “z-score” near -0.1, cut for the highest 2% near 2. The sample as a whole holds a higher share of the highest values than the screen did. Calls of active or inactive are those of the source.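 Rule for the calls: active = z-score in the third read window above 3 or below -3; inactive = the rest.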
# Molecular target: Metabotropic glutamate receptor 8 (Rattus norvegicus) (UniProt P70579)
# Assay: rat mGluR8 modulators via GIRK flux, primary screen, cell-based, thallium flux, HTS (AID 488969)
# Conditions: HEK293 rat mGluR8, GIRK (G protein-gated inwardly rectifying potassium channel) thallium flux, FluoZin2; at 10 µM; stronger effect = higher value; submaximal glutamate (EC20) added with thallium
# Chain of Metabotropic glutamate receptor 8 (Rattus norvegicus) (P70579 whole entry, looked up): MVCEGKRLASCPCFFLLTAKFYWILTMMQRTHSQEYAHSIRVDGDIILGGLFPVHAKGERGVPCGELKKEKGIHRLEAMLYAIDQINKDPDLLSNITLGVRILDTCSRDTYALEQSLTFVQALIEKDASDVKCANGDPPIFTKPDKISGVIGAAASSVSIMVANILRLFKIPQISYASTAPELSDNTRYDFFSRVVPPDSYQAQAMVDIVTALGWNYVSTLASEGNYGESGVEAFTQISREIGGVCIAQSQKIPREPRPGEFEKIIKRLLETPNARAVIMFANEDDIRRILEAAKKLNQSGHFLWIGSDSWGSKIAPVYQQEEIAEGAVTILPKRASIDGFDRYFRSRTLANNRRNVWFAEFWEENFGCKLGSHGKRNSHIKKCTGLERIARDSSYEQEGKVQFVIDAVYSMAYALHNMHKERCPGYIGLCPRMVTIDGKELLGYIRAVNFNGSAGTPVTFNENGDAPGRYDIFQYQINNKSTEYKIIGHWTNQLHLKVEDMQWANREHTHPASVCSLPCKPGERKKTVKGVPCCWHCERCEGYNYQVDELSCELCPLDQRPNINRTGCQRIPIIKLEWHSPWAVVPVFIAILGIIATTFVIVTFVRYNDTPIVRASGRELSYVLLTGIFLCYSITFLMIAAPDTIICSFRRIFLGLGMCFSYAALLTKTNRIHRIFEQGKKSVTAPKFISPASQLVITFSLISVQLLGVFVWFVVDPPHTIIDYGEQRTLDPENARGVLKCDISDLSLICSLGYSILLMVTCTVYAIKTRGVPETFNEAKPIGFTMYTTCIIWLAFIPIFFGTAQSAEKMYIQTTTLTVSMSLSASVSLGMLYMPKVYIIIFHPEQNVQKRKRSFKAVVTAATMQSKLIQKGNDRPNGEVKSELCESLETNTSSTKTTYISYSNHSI
row,SMILES,z-score
1,Cc1ccc(Oc2c(C=O)c3ccccc3n2C)cc1,-0.989
2,CNc1nc(CCN2C(=O)c3ccccc3C2=O)cs1,-0.0681
3,C=CCNC(=S)NNC(=O)COc1ccc(Cl)cc1Cl,6.1 (active)
4,CC(C)(NC(=O)N1CCOCC1)c1cccc(C(C)(C)NC(=O)N2CCOCC2)c1,-0.126
5,O=C(NCC1CCCO1)c1cccc(Br)c1 (centres undefined),0.348
6,COC(=O)C1CCCN1S(=O)(=O)c1ccc2ccccc2c1 (centres undefined),2.41
7,O=C(CCCn1c(SCC(=O)NC2CCCCC2)nc2ccccc2c1=O)NCC1CCCO1 (centres undefined),-0.0674
8,CCOC(=O)c1c(C)[nH]c(=S)c(C#N)c1-c1ccc(Cl)cc1,3.4 (active)
9,O=c1n(Cc2ccc(Cl)cc2)c2sc3c(c2c2ncnn12)CCCC3,-0.595
10,COc1ccc(/C=C/C(=O)Oc2ccc(/C=N\NC(=O)c3ccc(F)cc3)cc2)cc1,0.18
11,Cc1ccc(-c2nc3ccccc3o2)cc1NC(=S)NC(=O)/C=C/c1ccco1,0.0248
12,Cc1csc(NC(=O)Nc2cccc(Cl)c2)n1,0.398
13,CCCOc1ccc(C(=O)NNC(=S)NC(C)=O)cc1,0.435
14,CC1CCCC(C)N1C(=O)CSc1nnc(COc2ccccc2)n1-c1ccccc1 (centres undefined),-0.853
15,COC(=O)c1cc(OC)c(OC)cc1NC(=O)c1ccc(C)o1,-0.653
16,CCc1nnc(NC(=O)c2ccc(S(=O)(=O)N3CCCc4ccccc43)cc2)o1,0.372
17,CCN(CC)c1ccc(C(=O)NC(=S)N2CCN(Cc3ccc4c(c3)OCO4)CC2)cc1,10 (active)
18,CNCCCOc1ccc(C(C)(C)c2ccccc2)cc1,0.32
19,Cc1cc(-c2n[nH]c(=S)n2CC(C)C)cs1,-0.405
20,N=C(CC1CC(=O)NC(=O)C1)C1=C(O)CCCC1=O,2.31
21,CCOc1ccc(N2C(=O)c3ccccc3C2=O)cc1,-1.29
22,CCCC(=O)NCc1ccc2c(c1)cc(C)n2C,-0.371
23,Cc1ccc(NC(=S)c2nc3ccccc3[nH]2)c(C)c1,6.64 (active)

row,SMILES,z-score
1,CC(C)C(=O)Nc1ccc(-c2csc(-c3ccccc3)n2)cc1,-0.165
2,Cc1ccc(OCC(=O)N/N=C\c2ccc(-c3cccc(C(=O)O)c3)o2)c(C)c1,3.24 (active)
3,O=S(=O)(Cc1ccccc1)N1CCCC(c2nc(-c3ccc(F)cc3)no2)C1 (centres undefined),-0.449
4,Cc1ccc2[nH]c(=O)c(CN(CCO)C(=O)N(C)C)cc2c1,-0.0536
5,COC(=O)c1cc(OC)c(OC)cc1NC(=O)Nc1ccc(OC)cc1,-0.0386
6,CNC(=O)CSc1nnnn1CCCOC,0.0742
7,Cc1cc(C)nc(NS(=O)(=O)c2ccc(NC(=O)c3ccc(S(=O)(=O)N4CC(C)OC(C)C4)cc3)cc2)n1 (centres undefined),-0.605
8,Cc1ccc(NC(=O)c2c(Cl)n(C)c3ccccc23)cc1,-0.377
9,N#Cc1c2n(c3c(=S)nc[nH]c13)CCCCC2,2.2
10,CNC(=S)N/N=C(\C)c1cccc([N+](=O)[O-])c1,-0.339
11,CCN(C(=O)c1ccco1)c1nc(CC(=O)Nc2ccc(Cl)cc2)cs1,-0.635
12,CCNc1nc(NC(C)CC)nc(Oc2ccc(=O)[nH]n2)n1 (centres undefined),-0.162
13,CCCCC1=C([O-])C2N=CC=CC2=[N+](c2ccccn2)C1=O (centres undefined),-0.104
14,C[C@H](C(=O)C=[N+]=[N-])N1C(=O)c2ccccc2C1=O,-0.275
15,Cc1nc2ccc(NC3=NCCCCC3)cc2s1,0.806
16,O=C(Cc1c[nH]c2ccccc12)NCc1ccc(Cl)cc1,0.348
17,Brc1ccc(-c2cn3ccccc3n2)s1,-0.391
18,S=C(Nc1ccc(Oc2ccccc2)cc1)NC1CCCC1,7.92 (active)
19,CSc1ccc(/C=N/NC(=O)CNc2cccc3ccccc23)cc1,0.3
20,CN1CCN(CC(=O)Nc2c(C(=O)C3CC3)oc3ccccc23)CC1,-0.346
21,CNC(=S)NNC(=O)COc1ccccc1C,-0.0807
22,Oc1ccc2ccccc2c1/C=N/c1nccs1,0.277
23,N/C(=N\OC(=O)CSc1ccccc1)c1cccc([N+](=O)[O-])c1,-0.477

row,SMILES,z-score
1,COc1ccc(NC(=O)CSc2nnc(-c3ccccn3)n2Cc2ccco2)cc1OC,5.76 (active)
2,CCCC(=O)N1CC(=O)Nc2ccc(F)cc2C1c1ccccc1 (centres undefined),-0.534
3,O=C(NC(=S)Nc1ccc(N2CCCCC2)c(Cl)c1)c1cccs1,8.72 (active)
4,O=C(CSc1nc(O)cc(=O)n1-c1ccccc1)N1CCCCC1,4.46 (active)
5,Cc1nn2c(CN(C(=O)COc3ccccc3)c3ccccc3)nnc2c2ccccc12,-0.835
6,Cc1n[nH]c(C)c1SCC(=O)Nc1ccc(F)cc1,0.159
7,COC(=O)C(NC(=O)COc1ccccc1)(Nc1nc2c(s1)CCCC2)C(F)(F)F (centres undefined),2.96
8,O=C(CSc1nnc(NC2CCCCC2)s1)NN1C(=O)NC2(CCCCC2)C1=O,0.151
9,COc1ccc(/C=C/C(=O)NCc2c(C)nn(C)c2C)cc1COc1ccc(Br)cc1,-0.131
10,CN(C)C(=O)C(=O)c1cccn1-c1ccccc1C#N,0.429
11,COC(=O)/C(=C/c1cccnc1)NC(=O)c1ccccc1,-0.0328
12,Cc1ccc(NC(=O)N2CCC(C(=O)NCc3ccc(F)cc3)CC2)cc1,2.21
13,CCOC(=O)C=Nc1c(N)n(C)c(=O)n(C)c1=O,2.44
14,CC(C)Cc1nc2oc3c(NCCCN4CCOCC4)ncnc3c2c2c1CCC2,0.0144
15,CC1CSc2ccccc2NC1=S (centres undefined),3.72 (active)
16,O=C(CCCCCNS(=O)(=O)c1ccc(Br)cc1)NCCN1CCOCC1,0.263
17,COc1cc2[nH]c(=S)n(Cc3ccco3)c(=O)c2cc1OC,-0.209
18,O=C(Nc1nsc(-c2ccccc2)n1)c1cccs1,-0.31
19,O=C(NNS(=O)(=O)c1cccc(Cl)c1Cl)c1cccc(S(=O)(=O)N2CCOCC2)c1,-0.174
20,O=C(O)/C(=C\c1ccc(Br)cc1)c1ccc(S(=O)(=O)N2CCCCC2)s1,-0.862
21,O=C(C1CCCN(Cc2ccccc2)C1)N1CCCCC1 (centres undefined),0.122
22,COc1cccc(C(=O)OCc2ccccc2C#N)c1O,-0.163
23,COc1nnc(-c2ccc(N3CCCCC3)c(NC(=O)C3CCCCC3)c2)c2ccccc12,-0.3

row,SMILES,z-score
1,Cc1ccc(NC(=O)NC(=S)NC(=O)c2ccccc2)cc1,1.68
2,CN1C(=O)COc2ccc(C(=O)c3oc4ccccc4c3-c3cnc4c(c3)COc3ccccc3-4)cc21,-0.142
3,Cc1ccc(-c2cnc(NC(=O)CCC(=O)N(C)Cc3ccccc3)n2C)cc1,-0.765
4,CC1CCc2c(sc(NS(=O)(=O)c3ccccc3)c2C(=O)OC(C)C)C1 (centres undefined),8.13 (active)
5,CC1CCCCN1C(=O)NC12CC3CC(CC(C3)C1)C2 (centres undefined),-0.518
6,Cc1ccc(CNC(=O)C(Cc2ccccc2)NS(=O)(=O)c2cccs2)cc1 (centres undefined),-0.105
7,CCOC(=O)c1sc2nc(CSc3nc4ccccc4n3CC)[nH]c(=O)c2c1C,2.68
8,COc1ccc(OC)c(N=c2oc3cc(O)ccc3cc2C(N)=O)c1,1.99
9,CN1CCc2c(sc(N)c2C(N)=O)C1,-0.167
10,c1ccc2c(c1)ncn2CCC1CCCCC1,0.093
11,O=C(COc1ccccc1)NC1=NCCS1,-0.0489
12,O=C(CSc1ncn(-c2ccccc2)n1)NCc1ccccc1,-0.242
13,C=CCn1c(N)c(C(=O)Nc2ccccc2OC)sc1=S,0.333
14,Cc1ccccc1NC(=O)c1cn(-c2ccccc2)nc1-c1ccccc1,0.316
15,CC1CN(C(=O)C2CCCC2)C(C)CN1C(=O)C1CCCC1 (centres undefined),0.888
16,Cc1ccc(C(=O)O/N=C\c2ccc(N3CCOCC3)c([N+](=O)[O-])c2)cc1,-0.0662
17,CCOC(=O)c1sc(Nc2nc3c(OC)cccc3s2)cc1C,-0.137
18,COc1ccc2[nH]c(C)c(C(=O)CN3CC(C)OC(C)C3)c2c1 (centres undefined),2.96
19,Fc1ccc(NC(=S)Nc2cccc(Cl)c2)cc1,1.26
20,COc1ccc2cc(C(=O)NCCO)sc(=O)c2c1OC,-0.297
21,Cc1ccc(N2C(=S)N=C(Nc3ccccc3C)C23CCOC(C)(C)C3)cc1 (centres undefined),15 (active)
22,Cc1ccc(C(=O)O)cc1S(=O)(=O)N1CCOCC1,-0.267
23,O=C(Nc1nc(-c2ccccn2)cs1)C1CC1,0.0299

row,SMILES,z-score
1,NNc1nc2ccc(F)cc2s1,-0.467
2,CCCCOc1cccc(C(=O)NC(=S)Nc2cccc(C(F)(F)F)c2)c1,1.84
3,CC1(C)CC(c2nc(-c3ccc(Cl)cc3)cs2)CCS1 (centres undefined),0.117
4,Cc1cc([N+](=O)[O-])ccc1NC(=O)Cc1ccc(F)cc1,-0.108
5,CCCc1ccc(OCC(=O)NNC(=S)NC(=O)c2ccco2)cc1,5.78 (active)
6,COCc1nnc(NC(=O)c2cccs2)s1,-0.0696
7,CCOc1ccccc1N1C(=O)CC(N(O)c2ccccc2)C1=O (centres undefined),-0.0542
8,Cc1c(O)ccc(/C(Cc2ccc3ccccc3n2)=N\O)c1O,-0.308
9,O=C(CSCCO)Nc1cccc([N+](=O)[O-])c1,-1.53
10,CCCOc1ccc(N2C(=O)CC(N3CCN(c4ccccc4OC)CC3)C2=O)cc1 (centres undefined),-0.446
11,COc1cc(C2C(C(=O)N3CCOCC3)=C(C)NC3=C2C(=O)CCC3)ccc1OC(C)=O (centres undefined),0.401
12,S=C(NCC1CCCO1)Nc1ccc(Cl)cc1Cl (centres undefined),0.145
13,O=C(CSc1ncccn1)Nc1ccc(N2CCOCC2)cc1,-0.202
14,Cc1cc(C)cc(OCCCCCNCCO)c1,-0.911
15,O=C(Cn1nnc(-c2ccccc2)n1)OCc1csc(-c2ccccc2)n1,-0.49
16,CCCCn1c(S(=O)(=O)O)nc2ccccc21,-0.0451
17,COc1ccccc1NC(=S)N(CCc1c(C)[nH]c2ccccc12)Cc1cccs1,0.381
18,Cc1ccc(-n2ncc3c(SCc4ccccc4)ncnc32)cc1,2.51
19,O=C(CCc1nc(-c2ccc(Cl)cc2)no1)OCc1ccc(Br)cc1,-0.0119
20,O=C(NCc1ccccc1Cl)c1ccccc1Oc1ccccc1,-0.412
21,COc1ccc(CCNC(=O)COC(=O)c2ccc(Br)o2)cc1OC,0.125
22,CC12CC(c3ccccc3O1)N(C(=O)c1ccco1)C(=S)N2c1ccc(F)cc1 (centres undefined),-0.812
